Assay results published in PubChem BioAssay.
This is one part of the list. Active and inactive are the calls of the source.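 How the source made its calls, unless noted: active means ratio signal rise beyond 5 SD above unstimulated control wells' mean, seen in both duplicate runs; inactive means the rest.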

Assays:
[1] = parental HEK293 membrane potential modulation, confirmation, counter-screen for TRPC6 modulator project, cell-based (AID 488924;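 active means membrane potential signal moves up or down beyond 5 SD from buffer-only wells, on both duplicate plates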); conditions: parental HEK293, membrane potential dye fluorescence; at 10 µM
[2] = modulation of acetylcholine-evoked membrane potential, parental HEK293, confirmation, counter-screen for TRPC6 modulator project, cell-based, second counter-screen, membrane potential dye (AID 488926;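 active means membrane potential signal drops by more than 5 SD from the mean control signal, in both duplicate plates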;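 on inhibition: plate controls were acetylcholine ECmax control wells for no effect and buffer only wells for full effect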); conditions: parental HEK293, membrane potential dye fluorescence, at 10 µM, after compound, maximal acetylcholine stimulation; hits give high values
[3] = system: Transient receptor potential cation channel subfamily C member 4 (mouse); experiment: TRPC4 modulation by TRPC6 hit compounds, confirmation, selectivity assay for TRPC6 modulator project, cell-based, HEK293 TRPC4/mu-opioid, membrane potential dye, mouse (AID 488927;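 active means membrane potential signal moved up or down beyond 5 SD of buffer control wells, in both duplicate plates, actives on both sides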;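 on percent change from control (negative = decrease, positive = increase): plate controls were assay buffer wells for no effect and DAMGO maximal-effect wells for full effect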); conditions: membrane potential fluorescence, at 10 µM
[4] = system: TRPC4 (transient receptor potential cation channel C4), mouse; experiment: TRPC4 inhibition by TRPC6 hit compounds, confirmation, selectivity assay for TRPC6 modulator project, cell-based, second screen, HEK293 TRPC4/mu-opioid, membrane potential dye (AID 488928;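 active means drop in membrane potential signal beyond 5 SD of the control wells in both duplicate plates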;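 further: TRPC4 counter screen for TRPC6 hits run under conditions tuned for TRPC6 not TRPC4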); conditions: membrane potential dye fluorescence, at 10 µM, stimulated with maximal-effect DAMGO; hits give high values
[5] = biological target: Short transient receptor potential channel 6 (Mus musculus) (UniProt Q61143); experiment: mouse TRPC6 channel inhibitors, confirmation, HEK293 cells, membrane potential dye, duplicate (AID 488960;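 active means fluorescence ratio falls more than 5 SD below the full-stimulation control mean, in both duplicate runs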;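 on inhibition: integrated fluorescence ratio of peak minus minimum over baseline after agonist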); conditions: ACh-evoked depolarization, at 10 µM; hits give high values
Short transient receptor potential channel 6 (Mus musculus), sequence (Q61143 whole entry, looked up): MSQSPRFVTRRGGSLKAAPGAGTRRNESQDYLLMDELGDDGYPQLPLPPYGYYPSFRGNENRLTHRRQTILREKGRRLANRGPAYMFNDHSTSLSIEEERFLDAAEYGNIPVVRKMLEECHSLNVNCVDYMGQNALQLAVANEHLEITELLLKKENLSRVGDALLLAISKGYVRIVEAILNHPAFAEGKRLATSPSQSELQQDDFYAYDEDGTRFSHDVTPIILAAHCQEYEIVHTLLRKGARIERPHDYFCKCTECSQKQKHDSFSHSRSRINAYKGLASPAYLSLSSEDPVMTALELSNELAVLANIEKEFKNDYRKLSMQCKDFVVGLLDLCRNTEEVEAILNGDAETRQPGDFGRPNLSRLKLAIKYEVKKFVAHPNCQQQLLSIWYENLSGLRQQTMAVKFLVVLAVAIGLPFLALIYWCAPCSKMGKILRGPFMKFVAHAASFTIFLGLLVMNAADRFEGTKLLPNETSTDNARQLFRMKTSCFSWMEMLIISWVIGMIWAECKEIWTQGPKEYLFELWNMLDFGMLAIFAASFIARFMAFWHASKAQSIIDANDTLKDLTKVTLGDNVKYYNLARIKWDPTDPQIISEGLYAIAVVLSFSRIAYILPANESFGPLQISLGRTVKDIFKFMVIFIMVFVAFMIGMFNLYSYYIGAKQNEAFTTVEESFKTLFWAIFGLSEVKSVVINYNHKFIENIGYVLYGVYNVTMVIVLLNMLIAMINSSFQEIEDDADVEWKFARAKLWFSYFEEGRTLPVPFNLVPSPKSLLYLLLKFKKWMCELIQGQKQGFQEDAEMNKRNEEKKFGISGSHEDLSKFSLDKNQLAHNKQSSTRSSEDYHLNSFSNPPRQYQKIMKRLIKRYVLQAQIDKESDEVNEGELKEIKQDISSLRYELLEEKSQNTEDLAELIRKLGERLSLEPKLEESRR

[6] = biological target: Short transient receptor potential channel 6 (Mus musculus) (UniProt Q61143); experiment: mouse TRPC6 channel activators, confirmation, HEK293 cells, membrane potential dye, duplicate (AID 488961); conditions: HEK293-TRPC6 membrane potential dye fluorescence, FDSS, at 10 µM; hits give high values;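 on activation: plate controls were buffer EC0 wells for no effect and acetylcholine ECmax response for full effect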
[7] = biological target: Potassium voltage-gated channel subfamily KQT member 1 (Homo sapiens) (UniProt P51787); experiment: KCNQ1 potassium channel inhibitors, confirmation, cell-based, Tl flux, duplicate (AID 588353;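 active means primary screen active, with duplicate mean exceeding buffer control mean plus 3 SD of buffer wells, cut at about 28% in these data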;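 further: 0% = buffer control ratio and 100% = XE991 inhibitor control ratio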); conditions: KCNQ1 cell line, FluxOR thallium flux fluorescence, at 10 µM, hits give high values
Potassium voltage-gated channel subfamily KQT member 1 (Homo sapiens), sequence (P51787 whole entry, looked up): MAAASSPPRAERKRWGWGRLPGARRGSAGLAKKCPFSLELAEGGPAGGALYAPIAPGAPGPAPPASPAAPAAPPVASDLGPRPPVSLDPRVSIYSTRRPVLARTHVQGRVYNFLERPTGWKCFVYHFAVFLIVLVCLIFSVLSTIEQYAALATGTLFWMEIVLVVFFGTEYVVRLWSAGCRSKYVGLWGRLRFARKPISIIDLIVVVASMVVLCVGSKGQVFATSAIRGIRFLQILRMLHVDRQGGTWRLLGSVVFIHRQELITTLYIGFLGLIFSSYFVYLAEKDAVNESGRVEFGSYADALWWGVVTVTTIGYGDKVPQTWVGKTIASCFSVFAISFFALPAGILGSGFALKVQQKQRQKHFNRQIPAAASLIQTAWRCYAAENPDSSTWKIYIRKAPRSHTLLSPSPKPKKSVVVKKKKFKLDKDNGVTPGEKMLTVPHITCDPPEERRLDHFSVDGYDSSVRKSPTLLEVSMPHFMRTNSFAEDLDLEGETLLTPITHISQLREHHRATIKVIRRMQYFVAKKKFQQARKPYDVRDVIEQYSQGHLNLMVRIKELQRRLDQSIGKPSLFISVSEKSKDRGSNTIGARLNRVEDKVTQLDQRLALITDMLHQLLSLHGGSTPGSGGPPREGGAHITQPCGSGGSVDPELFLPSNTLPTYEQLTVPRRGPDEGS

[8] = thallium flux effects in parental CHO cells, counter-screen for KCNQ1 inhibitor project, cell-based, Tl flux (AID 588366;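 active means mean of duplicate thallium-flux fluorescence ratios in parental host cells more than 5 SD below the buffer control mean, cut at about 0.38 in these data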;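 further: ratio is peak minus minimum fluorescence divided by baseline fluorescence; actives read low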); conditions: parental CHO-K1, FluxOR thallium flux fluorescence ratio; at 10 µM; hits give low values; zero means no signal rise above baseline
[9] = biological target: Potassium voltage-gated channel subfamily KQT member 2 (Rattus norvegicus) (UniProt O88943); experiment: KCNQ2 channel inhibition, selectivity assay for KCNQ1 inhibitor project, cell-based (AID 651746;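 active means mean percent inhibition of the KCNQ2 thallium signal more than 5 SD above the buffer-only control wells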;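 further: 0% = buffer control wells and 100% = XE-991 inhibitor control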); conditions: KCNQ2 cells, FluxOR thallium flux fluorescence, at 10 µM; hits give high values
Potassium voltage-gated channel subfamily KQT member 2 (Rattus norvegicus), sequence (O88943 whole entry, looked up): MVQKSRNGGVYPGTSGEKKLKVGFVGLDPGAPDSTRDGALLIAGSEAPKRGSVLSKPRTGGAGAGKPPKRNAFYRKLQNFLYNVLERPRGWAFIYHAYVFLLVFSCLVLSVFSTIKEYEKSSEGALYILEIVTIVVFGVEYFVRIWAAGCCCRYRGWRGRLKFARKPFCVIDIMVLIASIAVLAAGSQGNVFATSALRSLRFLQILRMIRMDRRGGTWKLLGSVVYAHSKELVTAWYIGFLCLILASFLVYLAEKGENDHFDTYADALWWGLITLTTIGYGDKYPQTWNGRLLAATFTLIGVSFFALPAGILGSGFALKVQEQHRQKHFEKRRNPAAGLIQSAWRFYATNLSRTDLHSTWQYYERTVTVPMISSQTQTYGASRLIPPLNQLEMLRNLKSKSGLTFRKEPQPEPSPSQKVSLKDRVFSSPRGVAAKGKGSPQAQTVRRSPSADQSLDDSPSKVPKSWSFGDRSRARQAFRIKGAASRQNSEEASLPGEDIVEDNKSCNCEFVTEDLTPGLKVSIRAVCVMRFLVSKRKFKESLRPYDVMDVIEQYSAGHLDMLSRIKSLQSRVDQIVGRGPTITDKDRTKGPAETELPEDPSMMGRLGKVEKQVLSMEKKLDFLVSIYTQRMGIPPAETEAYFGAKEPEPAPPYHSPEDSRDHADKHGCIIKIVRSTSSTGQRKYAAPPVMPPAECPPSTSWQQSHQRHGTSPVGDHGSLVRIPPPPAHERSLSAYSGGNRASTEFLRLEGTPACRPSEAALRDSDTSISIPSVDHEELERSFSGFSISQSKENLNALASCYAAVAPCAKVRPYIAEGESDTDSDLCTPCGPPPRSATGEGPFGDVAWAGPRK

[10] = biological target: Potassium voltage-gated channel subfamily E member 1 (Homo sapiens) + Potassium voltage-gated channel subfamily KQT member 1 (Homo sapiens) (UniProt P15382+P51787); experiment: KCNQ1/KCNE1 channel inhibition, selectivity assay for KCNQ1 inhibitor project, CHO-K1 cells, thallium flux, FluxOR (AID 652147;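 active means mean percent inhibition of duplicate wells above the buffer-only control mean plus 3 SD of those controls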;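 further: 0% = buffer only wells and 100% = XE-991 inhibitor control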); conditions: FluxOR thallium flux fluorescence, at 10 µM; hits give high values
Potassium voltage-gated channel subfamily E member 1 (Homo sapiens) + Potassium voltage-gated channel subfamily KQT member 1 (Homo sapiens), sequence (P51787 whole entry, looked up): as the sequence (P51787 whole entry, looked up) above

[11] = thallium flux activation in parental CHO cells, counter-screen for KCNQ1 potentiator project (AID 493006;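 active means duplicate-averaged activation above buffer control mean plus 5 SD of those controls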;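 on activation: fluorescence ratio of max minus min over baseline after K+ and Tl+ depolarization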); conditions: parental CHO-K1 cells, FluxOR thallium flux, at 10 µM; hits give high values
[12] = biological target: Potassium voltage-gated channel subfamily KQT member 1 (Homo sapiens) (UniProt P51787); experiment: KCNQ1 potassium channel potentiators, confirmation, FluxOR thallium flux, CHO cells, duplicates (AID 493007;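 active means potentiation averaged over duplicate wells exceeding buffer-only control mean by more than 3 SD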;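 on outcome: cells depolarized by a potassium plus thallium sulfate stimulus after compound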;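 on potentiation: 0% = buffer-only wells and 100% = R-L3 activator control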); conditions: KCNQ1 cell line, FluxOR thallium flux fluorescence, at 10 µM; hits give high values, % of reference activator effect, buffer zero
[13] = biological target: Potassium voltage-gated channel subfamily KQT member 2 (Rattus norvegicus) (UniProt O88943); experiment: rat KCNQ2 channel potentiation, selectivity assay for KCNQ1 potentiator project, KCNQ2-CHO-K1 cells (AID 493009;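 active means mean duplicate potentiation above the buffer control mean plus 5 SD of buffer wells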;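 further: assay conditions were tuned for KCNQ1 rather than KCNQ2 modulators; signal is max minus min fluorescence divided by baseline after thallium stimulus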); conditions: FluxOR thallium flux fluorescence, at 10 µM; hits give high values, scaled: buffer 0, activator control 100
[14] = biological target: Potassium voltage-gated channel subfamily KQT member 1 (Homo sapiens) (UniProt P51787); experiment: KCNQ1 channel current potentiators, confirmation, orthogonal assay for KCNQ1 potentiator project, IonWorks patch clamp, KCNQ1-CHO cells (AID 493184;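 active means current rise at least 3 SD above the untreated control mean in each of two repeat wells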); conditions: automated patch clamp current, at 10 µM; hits give high values

CCOC(=O)C1=NN(c2ccc(Cl)cc2)/C(=C/C2=NCCc3cc(OC)c(OC)cc32)S1
active: percent change from control (negative = decrease, positive = increase) [3] -15.5%
inactive: outcome [1] | outcome [2] | outcome [4] | outcome [5] | outcome [6]

O=C(Nc1cccc(Cl)c1)Nc1ccccc1NS(=O)(=O)c1cccs1
active: percent change from control (negative = decrease, positive = increase) [3] -12.5% | inhibition [4] 36.5% | inhibition [7] 122% | fluorescence ratio (Tl flux) [8] 0.346 | inhibition [9] 78.7% | inhibition [10] 109%
inactive: outcome [1] | outcome [2] | outcome [5] | outcome [6]

Cc1cc(N2CCN(S(=O)(=O)c3ccc(C)c(C)c3)CC2)c2ccccc2n1
active: percent change from control (negative = decrease, positive = increase) [3] -10.5% | inhibition [4] 65%
inactive: outcome [1] | outcome [2] | outcome [5] | outcome [6]

CCc1ccc(-c2cc(C(=O)NN3CCN(C)CC3)c3ccccc3n2)cc1
inactive: outcome [1] | outcome [2] | outcome [3] | outcome [5] | outcome [6]
active: inhibition [4] 41%

Cc1cccn2c(=O)c3cc(C#N)c(=O)n(CCCN4CCOCC4)c3nc12
inactive: outcome [6]
active: membrane potential signal change [1] -248% | inhibition [2] 112% | percent change from control (negative = decrease, positive = increase) [3] -54% | inhibition [4] 47.5% | inhibition [5] 67.5%

Cn1c(/C(C#N)=C2/CCCCCN2)nc2ccccc21
inactive: outcome [1] | outcome [2] | outcome [3] | outcome [4] | outcome [5] | outcome [6]

CN(C)c1cc(N)c2ccccc2n1 (tested in a mixture with another compound)
active: membrane potential signal change [1] -230% | percent change from control (negative = decrease, positive = increase) [3] -40.5% | inhibition [4] 82% | inhibition [5] 69.5%
inactive: outcome [2] | outcome [6]

N=c1c2c3c(sc2ncn1CCCN1CCOCC1)CCCCC3
active: inhibition [4] 52.5%
inactive: outcome [1] | outcome [2] | outcome [3] | outcome [5] | outcome [6]

O=C(C[n+]1ccc2c(c1)nnn2-c1ccccc1)c1ccc(Cl)cc1
active: membrane potential signal change [1] -110% | percent change from control (negative = decrease, positive = increase) [3] -37.5% | inhibition [4] 62% | inhibition [5] 56%
inactive: outcome [2] | outcome [6]

C/C(=N\Nc1nc2ccccc2[nH]1)c1cccs1
active: membrane potential signal change [1] -108% | inhibition [2] 73.5% | percent change from control (negative = decrease, positive = increase) [3] -24% | inhibition [4] 85% | inhibition [5] 76%
inactive: outcome [6]

CCOc1ccc(/C(O)=C2/C(=O)C(=O)N(Cc3cccnc3)C2c2ccc(N(C)C)cc2)c(C)c1 (stereo not given)
inactive: outcome [1] | outcome [2] | outcome [3] | outcome [4] | outcome [5] | outcome [6]

CCC(C)(C)NC(=O)CN(C(=O)CCC(=O)Nc1nccs1)c1ccc2c(c1)OCO2
inactive: outcome [1] | outcome [2] | outcome [3] | outcome [4] | outcome [5] | outcome [6]

CN1CCN(c2ccc([N+](=O)[O-])c(Sc3nc4ccccc4[nH]3)c2)CC1
inactive: outcome [2] | outcome [6]
active: membrane potential signal change [1] -66.5% | percent change from control (negative = decrease, positive = increase) [3] -14.5% | inhibition [4] 58.5% | inhibition [5] 52.5%

CC(C)(C)n1nnnc1C(c1ccc2ncccc2c1)N1CCSCC1 (stereo not given)
inactive: outcome [1] | outcome [2]
active: percent change from control (negative = decrease, positive = increase) [3] 19% | inhibition [4] 33% | inhibition [5] 84% | activation [6] 140%

CC1=NN(C(N)=S)C(=O)C1N=Nc1cccc(Cl)c1C (stereo not given)
active: activation [11] 1010% | potentiation [12] 665% | potentiation [13] 1230%
inactive: outcome [14]

Oc1c(Cl)cc(Cl)c2cccnc12
inactive: outcome [14]
active: activation [11] 148% | potentiation [12] 67% | potentiation [13] 211%

CC(C)(C)NC(=O)CN(C(=O)CNC(=O)c1cccs1)c1ccc2c(c1)OCCO2
inactive: outcome [11] | outcome [12] | outcome [13] | outcome [14]

COc1ccccc1OCCSc1nc2ccccc2n1CCC(=O)O
inactive: outcome [11] | outcome [12] | outcome [13] | outcome [14]

CSC(C(=O)c1cc2ccccc2o1)c1ccccc1 (stereo not given)
inactive: outcome [11] | outcome [12] | outcome [13] | outcome [14]

C=CCC(=O)N1CCC(n2nccc2NC(=O)CCOc2ccccc2)CC1
inactive: outcome [11] | outcome [12] | outcome [13] | outcome [14]

CC1CCN(C(=S)NC(=O)c2ccc(C(C)(C)C)cc2)CC1
inactive: outcome [14]
active: activation [11] 165% | potentiation [12] 85.5% | potentiation [13] 284%

CC(CCc1ccccc1)NC(=S)NC(=O)c1ccco1 (stereo not given)
active: activation [11] 214% | potentiation [12] 69.5% | potentiation [13] 251%
inactive: outcome [14]

COc1ccc(C(=O)N2CCC(N3CCN(c4ccccc4)CC3)CC2)cc1
inactive: outcome [11] | outcome [12] | outcome [13] | outcome [14]

COc1ccccc1-n1cnc2cc(NCc3ccco3)ccc21
inactive: outcome [11] | outcome [13] | outcome [14]
active: potentiation [12] 34.5%

CC(NC(=S)NC(=O)c1ccccc1Br)c1ccccc1 (stereo not given)
active: potentiation [12] 84% | potentiation [13] 184%
inactive: outcome [11] | outcome [14]

COc1ccc(C(=O)O/N=C(\N)c2ccccc2Cl)cc1OC
inactive: outcome [11] | outcome [12] | outcome [13] | outcome [14]

Cc1nn(C)c(C(=O)NC(=S)Nc2ccc([N+](=O)[O-])cc2)c1Cl
active: activation [11] 166% | potentiation [12] 72% | potentiation [13] 196%
inactive: outcome [14]
